Laboratory results published in the supplement of paper PMC10338343.
± gives the standard deviation.

Test system: MILI (PIWIL2) piRISC loaded with piRNA #1 (26 nt)
Assay: pre-steady-state target cleavage rate (min^-1); guide: piRNA #1 5'p-UGAGGUAGUAGGUUGUAUAGUAUCCA; MIWI and MILI are mouse PIWI proteins and EfPiwi is from a freshwater sponge; tags in brackets are library labels; higher = faster piRNA-guided slicing of the target
Details: auxiliary factor: 500 nM mouse GTSF1
Protocol: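 Cleave-'n-Seq: a library of target RNAs (target site embedded in constant flanks, ACAGCATTCCGCGTTAGTGATATCCG... 5' flank; DNA-blocked outside the site) at 0.1 nM was incubated with 1 nM active mouse MILI or MIWI piRISC (synthetic 5'-monophosphorylated piRNA guide) with or without 500 nM mouse GTSF1 at 33 °C for 1 min to 16 h. Uncleaved targets were sequenced and normalised to non-target controls, and the pooled three trials were fitted to a burst-and-steady-state model to give the pre-steady-state cleavage rate (min^-1; k3 is constrained to at most 1e-4). Sequence is the target site only; target names encode pairing extent (gX:gY) and contiguous / 1-mismatch / 2-mismatch / bulge geometry. Fits with R² ≤ 0 are excluded.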

Going from GGAGACCUAUGAUAACAUCCUACUUCCUCA to GGAGAGGAUACUAUACAUCCUUCUACCUCA, the “pre-steady-state target cleavage rate” value rises from 0.00421 ± 0.0027 to 0.0216 ± 0.0041.

First: GGAGACCUAUGAAUACAACCUACUCACCUCA
Second: GGAGACCUAACUAUAGAACCUACUACCACA
The “pre-steady-state target cleavage rate” value of the first is lower: 0.004 ± 0.0026 for the first, 0.0663 ± 0.019 for the second.

Going from GGAGACCAUACUAUACAACCUACUAUCCUCA to GGAGUGGAUACUAUACAAGCAACUACCUCA, the “pre-steady-state target cleavage rate” value falls from 0.219 ± 0.019 to 0.00874 ± 0.0017.

GGAGAGGAUACUAUACAACCUACUACUCUCA and GGAGAGGAUACUAUACAAGCUACUACCUGA are within error of each other in “pre-steady-state target cleavage rate” value: 0.123 ± 0.015 for the first, 0.111 ± 0.015 for the second.

Going from “GGAGACCAUACUAUACAACCUACUACCUCU [g2:g23:cont:t1U]” to GGAGACCUAUGAUUACAACCUCACUACCUCA, the “pre-steady-state target cleavage rate” value falls from 0.254 ± 0.024 to 0.00291 ± 0.0027.

Going from “GGAGACCUUACUAUACAACCUACUACCUCG [g2:g22:cont:t1G]” to GGAGACCAUACUGAUACAACCUACUACCUCA, the “pre-steady-state target cleavage rate” value falls from 0.173 ± 0.015 to 0.112 ± 0.014.

GGAGUGGAUACUAUACAACCUAGAACCUCA and GGAGACCUAUGAAUACAACCUACUACCUGA are within error of each other in “pre-steady-state target cleavage rate” value: 0.0036 ± 0.0022 for the first, 0.00268 ± 0.0026 for the second.

Compared with GGAGACCUAUGUAUACAACCUACAACGUCA, GGAGACCUAUGUAUACAACCUACUACGCUCA is higher in “pre-steady-state target cleavage rate” value: 0.00278 ± 0.0027 for the first, 0.0944 ± 0.013 for the second.

Compared with GGAGUGCAUACUAUACAACGUACUACCUCA, GGAGACGAUAGUAUACAACCUACUAGCUCA is higher in “pre-steady-state target cleavage rate” value: 0.0301 ± 0.0044 for the first, 0.0976 ± 0.021 for the second.

Compared with GGAGACCUAUGAUAUGUUCCUUCUACCUGA, GGAGACCUAUGUUAUACAACCUACUACCUCA is higher in “pre-steady-state target cleavage rate” value: < 0.0001 for the first, 0.104 ± 0.01 for the second.

Compared with GGAGAGGCUACUAUACAACCUACUACCUCA, GGAGACGAUACUAUAGAACGUACUACCUCA is lower in “pre-steady-state target cleavage rate” value: 0.182 ± 0.017 for the first, 0.0134 ± 0.0023 for the second.

GGAGACCUAUCUAUACAACCUUACUACCUCA and GGAGACCUAUGAUAACAACCUACUUCCUCA are within error of each other in “pre-steady-state target cleavage rate” value: 0.00278 ± 0.0026 for the first, 0.00353 ± 0.0025 for the second.

Going from GGAGUGGAUAGUAUACAACGUACUACCUCA to GGAGUGGAUAUCUAUACAACCUACUACCUCA, the “pre-steady-state target cleavage rate” value rises from 0.0168 ± 0.0038 to 0.0708 ± 0.0091.

Compared with GGAGUCCAUACUAUACAACCUACUACCUCA, GGAGACCUAUCUAUACAACCAAGUACCUCA is lower in “pre-steady-state target cleavage rate” value: 0.181 ± 0.015 for the first, 0.00317 ± 0.0031 for the second.

First: GGAGACCUAUCUAUACAACCUACUAGCACA
Second: GGAGACCUAACUAUACUACCUAGUACCUCA
The “pre-steady-state target cleavage rate” value of the first is higher: 0.0357 ± 0.012 for the first, 0.0154 ± 0.0058 for the second.

Going from GGAGACCUAACAAUUCAACCUACUACCUCA to GGAGACCAUACUAUACAACCUACUACGCUCA, the “pre-steady-state target cleavage rate” value rises from 0.0406 ± 0.013 to 0.219 ± 0.028.

Compared with GGAGUGCAUACUAUACAAGCUACUACCUCA, GGAGAGGAUACAUAUACAACCUACUACCUCA is lower in “pre-steady-state target cleavage rate” value: 0.213 ± 0.014 for the first, 0.104 ± 0.0078 for the second.

First: GGAGACCUAUCUAUACUACCUACUAGCUCA
Second: GGAGACGAAACUAUACUACCUACUACCUCA
The “pre-steady-state target cleavage rate” value of the first is lower: 0.0698 ± 0.014 for the first, 0.132 ± 0.02 for the second.

First: GGAGUCGAUACUAUUCAACCUACUACCUCA
Second: GGAGACCAUACUAUACAAGCUACUAGCUCA
The “pre-steady-state target cleavage rate” value of the first is higher: 0.192 ± 0.012 for the first, 0.0756 ± 0.022 for the second.

Compared with GGAGACCUAUGUAUACAAUCUACUACCUCA, GGAGACCUAUGAUUACAACCUACUUCCUCA is lower in “pre-steady-state target cleavage rate” value: 0.0642 ± 0.011 for the first, 0.00303 ± 0.0022 for the second.
